Here are results for 103 sequences from the supplement of paper PMC3334620.

Over roughly 33,000 sequences, “E-score (-0.5 to 0.5)” has its median near -0.054; the highest 2% begin near 0.39. What follows is part of a selection rich in the highest values, with near analogues and random picks from the rest.

For this assay, the target named is Ylr278c (UniProt Q05854). In words: PBM E-score (8-mer binding enrichment) (E-score (-0.5 to 0.5)); higher = stronger / more preferred TF binding. The conditions noted are these: protein concentration: 200 nM; construct: GST-DNA-binding domain. The essentials: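 Yeast transcription factors carrying a GST tag, as full-length proteins or DNA-binding domains, were produced by PURExpress in vitro transcription/translation. About 100-200 nM protein was applied to universal all-10-mer Agilent arrays, double-stranded by primer extension on fresh or once-stripped slides. Bound protein was detected with fluorescent anti-GST, and scans were normalised with masliner. The Universal PBM Analysis Suite gave each ungapped eight-base word, pooled with its reverse complement, an E-score, a modified Wilcoxon-Mann-Whitney statistic.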
Chain of UniProt Q05854 (Q05854 whole entry, the tested form may be a part): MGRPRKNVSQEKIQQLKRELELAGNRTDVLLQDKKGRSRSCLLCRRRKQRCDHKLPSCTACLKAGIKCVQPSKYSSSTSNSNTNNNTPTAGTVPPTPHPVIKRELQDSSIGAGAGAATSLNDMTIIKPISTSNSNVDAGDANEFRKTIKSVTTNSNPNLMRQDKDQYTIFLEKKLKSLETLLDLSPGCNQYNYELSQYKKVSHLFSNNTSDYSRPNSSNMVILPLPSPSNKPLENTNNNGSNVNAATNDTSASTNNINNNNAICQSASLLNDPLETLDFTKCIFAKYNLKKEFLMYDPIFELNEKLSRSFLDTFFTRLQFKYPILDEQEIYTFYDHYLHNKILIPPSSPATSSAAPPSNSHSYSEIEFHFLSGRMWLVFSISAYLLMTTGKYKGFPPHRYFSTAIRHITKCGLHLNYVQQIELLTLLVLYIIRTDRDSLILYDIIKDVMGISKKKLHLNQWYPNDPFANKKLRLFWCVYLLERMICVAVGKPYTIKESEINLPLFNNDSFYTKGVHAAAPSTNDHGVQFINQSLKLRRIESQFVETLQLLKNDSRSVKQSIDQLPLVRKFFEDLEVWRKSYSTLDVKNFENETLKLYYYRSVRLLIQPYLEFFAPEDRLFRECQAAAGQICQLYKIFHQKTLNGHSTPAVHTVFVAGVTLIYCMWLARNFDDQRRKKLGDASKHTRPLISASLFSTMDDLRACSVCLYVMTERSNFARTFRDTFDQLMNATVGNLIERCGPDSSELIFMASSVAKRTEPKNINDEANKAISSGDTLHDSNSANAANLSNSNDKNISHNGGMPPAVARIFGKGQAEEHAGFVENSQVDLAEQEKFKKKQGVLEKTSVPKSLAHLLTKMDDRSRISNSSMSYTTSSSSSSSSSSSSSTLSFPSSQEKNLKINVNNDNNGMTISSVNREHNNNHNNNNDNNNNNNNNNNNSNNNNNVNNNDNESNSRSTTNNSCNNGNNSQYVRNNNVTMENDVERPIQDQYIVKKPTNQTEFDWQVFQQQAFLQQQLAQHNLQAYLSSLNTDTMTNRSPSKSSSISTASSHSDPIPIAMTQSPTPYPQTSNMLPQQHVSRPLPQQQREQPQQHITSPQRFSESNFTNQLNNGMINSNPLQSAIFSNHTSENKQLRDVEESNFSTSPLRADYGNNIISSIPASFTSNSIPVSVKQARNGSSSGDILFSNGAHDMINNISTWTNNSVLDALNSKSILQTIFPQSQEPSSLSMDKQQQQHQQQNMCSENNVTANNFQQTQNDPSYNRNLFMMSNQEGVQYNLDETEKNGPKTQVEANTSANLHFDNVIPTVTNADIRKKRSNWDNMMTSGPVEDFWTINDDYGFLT
Turning to GGGACGGA, the “PBM E-score” value amounted to 0.369.
Then AAACCCCC, with -0.0651; and CGTCGGAA, with 0.43; and CCAGCTCG, with -0.106.
Regarding CTCCCGGA, the “PBM E-score” value was found to be 0.398.
Then GGTCGGAC, with 0.355.
As for AGCCCGGG, the figure is 0.328; as for ATCGTGAA, 0.00733; as for CGGAGTCA, 0.457.
As to ACTCCCAA, the “PBM E-score” value is 0.0108.
Consider GACCGGTA, for which the “PBM E-score” value worked out at 0.0914.
As for AAACACCG, the figure is 0.39; as for CTTCCGTA, 0.215; as for ATCTCGGA, 0.406.
As for CTGCGACA, the figure is 0.094; as for GAGGGAAA, -0.26; as for CTGTCTGC, -0.222.
Then AAGCTCCT, with -0.0423.
As to AGCCAGCC, the “PBM E-score” value is -0.18.
Consider ACGGCGCC, for which the “PBM E-score” value was 0.184.
Then ATCCGATC, with 0.37.
Take CTTCTAGA: the “PBM E-score” value came out at -0.215.
On to GGGAATCA, for which the “PBM E-score” value turned out to be -0.0137.
Then CGTTGGAA, with -0.0729; and TCCAGAGA, with -0.212.
Then GAGGCTTA, with -0.0425.
Consider TCACTCCA, for which the “PBM E-score” value amounted to -0.0238.
Then TAACAACA, with -0.124; and CGGAGAAG, with 0.453.
GGGATATA: the “PBM E-score” value is 0.151.
As for AATCGGGC, the figure is 0.0936.
As for ACAGTCAT, the figure is -0.24.
Then AGGATTCC, with -0.00339; and ACACCGAC, with 0.26; and AAACGCCA, with 0.0115.
For ACGGACAA, the “PBM E-score” value was found to be 0.355.
Turning to TCCTCAGA, the “PBM E-score” value is 0.0167.
Then AGCCCATG, with -0.131; and AGCCCGGA, with 0.448; and CAGGAGGC, with -0.0031.
As for CGGGACTC, the figure is 0.341; as for AATGCCGA, 0.392; as for CATTTGAG, -0.0532.
As for GACAATGC, the figure is 0.0317.
As for ATCTCAAC, the “PBM E-score” value was -0.00641.
As to CCCCGGTA, the “PBM E-score” value is 0.329.
As for ATCGGACG, the figure is 0.357.
As to AGGGATTC, the “PBM E-score” value was -0.0988.
Take CTCTCTTA: the “PBM E-score” value was -0.169.
Then CATCGGGC, with 0.211.
Then GACTATGA, with -0.11; and ACACTAAC, with 0.0293; and CCTGATAC, with -0.0837.
In the case of TACGCCGA, the “PBM E-score” value amounted to 0.293.
Regarding TCCGCGGA, the “PBM E-score” value is 0.44.
As for GGTCGGAA, the figure is 0.338; as for ATTCCAGA, 0.0166; as for GAGTGACA, -0.00079.
With CCGACGGA, the “PBM E-score” value came to 0.425.
As for ATGTCTAC, the figure is -0.1; as for GACCTGAC, -0.198.
As for GCAAGTGC, the figure is -0.274; as for ACGGAACA, 0.27.
For CTCCGCGC, the “PBM E-score” value is 0.429.
For the sequence GCCGGAAA, the “PBM E-score” value amounted to 0.428.
Then GCAACCAC, with 0.00041; and GCCCGGCC, with 0.32; and GCGGCCGA, with 0.188.
As for CCTGAAGA, the figure is -0.0995.
For the sequence CCGGGAGA, the “PBM E-score” value is 0.362.
As for ACGCGGAT, the figure is 0.23; as for CGGAGCCC, 0.37; as for AAGTTCCG, 0.42.
Then GCTGGAGA, with -0.271; and ACATCCGT, with 0.162; and CGGAAATA, with 0.451.
As for ACGGGATA, the “PBM E-score” value was 0.261.
With ATCCGAAT, the “PBM E-score” value came to 0.395.
As for AACGGAGG, the figure is 0.3; as for CAACTAAA, -0.0258; as for CCGGAAAC, 0.404.
Consider CTCTCCGA, for which the “PBM E-score” value amounted to 0.394.
For the sequence GTGCAACA, the “PBM E-score” value was -0.184.
Then GTAAAGAA, with -0.0759; and ACCGGGAT, with 0.388.
With AACCTCCT, the “PBM E-score” value was -0.122.
Then ACTCCAGA, with -0.112; and GGAGAATA, with 0.189.
For the sequence ATGTCCCC, the “PBM E-score” value was 0.042.
With AACTCCTC, the “PBM E-score” value is 0.0657.
As for GTACTAGA, the figure is -0.178; as for GGCATCTA, -0.0448; as for CGGGCCCA, 0.091.
As for ACGAGGAA, the figure is -0.0559; as for GTCCCGCA, 0.163.
As for GAGCGCCC, the figure is 0.00794.
As to AGGATCCC, the “PBM E-score” value is 0.113.
Regarding ACCCCGAT, the “PBM E-score” value stood at 0.426.
As for GCGCGGAC, the figure is 0.294; as for GAGACTAC, 0.0263.
Then AAATCAAC, with -0.111; and AACCTAGT, with -0.00542; and AAGGTGCC, with -0.0322.
